The supplement of paper PMC10037445
In all, about 2,900 compounds were measured (“NF-kB SEAP reporter activity, fold change vs agonist alone”: median about 0.99, highest 2% from about 2.6 on). This excerpt belongs to a sample that is enriched for the highest values.

What was measured:
[1] = test system: RAW-Dual; assay: NF-kB SEAP reporter activity, fold change vs agonist alone; higher = enhanced NF-kB activity
In short: (§1)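 RAW-Dual macrophages (50,000 cells/well in DMEM, 384-well plates) received 50 nL of library stock by pin tool, then a PRR agonist 1 h later, and were kept at 37 °C, 5% CO2. After 20 hours, supernatant was read for IRF by QuantiLuc luminescence and for NF-κB by QuantiBlue absorbance at 620 nm. Reporter activity is fold change over agonist-alone wells. Cytotoxic wells had IncuCyte confluency below 70% of agonist controls in both mask sets.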

[2] = test system: RAW-Dual; assay: NF-kB SEAP reporter activity, fold change vs agonist alone; cytotoxicity flag (confluency mask): not cytotoxic; higher = enhanced NF-kB activity
In short: as §1

[3] = test system: RAW-Dual; assay: NF-kB SEAP reporter activity, fold change vs agonist alone; cytotoxicity flag (confluency mask): cytotoxic (confluency <70% of control); higher = enhanced NF-kB activity
In short: as §1

[4] = library stock concentration (final ~1000-fold dilution): 10 mM, cytotoxicity flag (confluency mask): not cytotoxic, agonist: Imiquimod (TLR7) […]
[5] = library stock concentration (final ~1000-fold dilution): 10 mM, cytotoxicity flag (confluency mask): not cytotoxic, agonist: MPLA (TLR4) […]
[6] = agonist: ODN 1826 (TLR9) 0.5 ug/mL
[7] = agonist: Pam2CSK4 (TLR2/6) 0.1 ug/mL
[8] = agonist: Pam3CSK4 (TLR2/1) 0.1 ug/mL
[9] = library stock concentration (final ~1000-fold dilution): 10 mM, cytotoxicity flag (confluency mask): cytotoxic (confluency <70% of control), agonist: Imiquimod (TLR7) […]
[10] = library stock concentration (final ~1000-fold dilution): 10 mM, cytotoxicity flag (confluency mask): cytotoxic (confluency <70% of control), agonist: MPLA (TLR4) […]

CC1OC(OC2C(Oc3cc(O)c(C(=O)CCc4ccc(O)cc4)c(O)c3)OC(CO)C(O)C2O)C(O)C(O)C1O (stereo unspecified)
NF-kB SEAP reporter activity [1, 4]: 0.957
NF-kB SEAP reporter activity [1, 5]: 1.03

CC1OC(OC2C(Oc3cc(O)c(C(=O)CCc4ccc(O)cc4)c(O)c3)OC(CO)C(O)C2O)C(O)C(O)C1O (stereo unspecified) (library stock concentration (final ~1000-fold dilution): 10 mM)
NF-kB SEAP reporter activity ([2]; agonist: LPS (TLR4) 0.1 ug/mL): 0.867
NF-kB SEAP reporter activity [2, 6]: 0.991
NF-kB SEAP reporter activity [2, 7]: 0.784
NF-kB SEAP reporter activity [2, 8]: 1.06

O=c1c(-c2ccc(O)cc2)coc2cc(OC3OC(CO)C(O)C(O)C3O)ccc12 (stereo unspecified) (library stock concentration (final ~1000-fold dilution): 10 mM)
NF-kB SEAP reporter activity ([2]; agonist: LPS (TLR4) 0.1 ug/mL): 1.62
NF-kB SEAP reporter activity [2, 6]: 1.17
NF-kB SEAP reporter activity [2, 7]: 1.25
NF-kB SEAP reporter activity [2, 8]: 1.38

O=c1c(-c2ccc(O)cc2)coc2cc(OC3OC(CO)C(O)C(O)C3O)ccc12 (stereo unspecified)
NF-kB SEAP reporter activity [1, 4]: 1.08
NF-kB SEAP reporter activity [1, 5]: 1.08

CN(CC(=O)N(Cc1ccc(C2CCCCC2)cc1)c1ccc(C(=O)NO)cc1)S(=O)(=O)c1c(F)c(F)c(F)c(F)c1F (library stock concentration (final ~1000-fold dilution): 10 mM)
NF-kB SEAP reporter activity ([2]; agonist: LPS (TLR4) 0.1 ug/mL): 0.324
NF-kB SEAP reporter activity [2, 6]: 1.53
NF-kB SEAP reporter activity [2, 7]: 0.374
NF-kB SEAP reporter activity [2, 8]: 0.284

CN(CC(=O)N(Cc1ccc(C2CCCCC2)cc1)c1ccc(C(=O)NO)cc1)S(=O)(=O)c1c(F)c(F)c(F)c(F)c1F
NF-kB SEAP reporter activity [1, 4]: 1.3
NF-kB SEAP reporter activity [1, 5]: 1.02

CS(=O)(=O)c1ccc(-c2cnc(N)c(C(=O)Nc3ccccc3)n2)cc1
NF-kB SEAP reporter activity [1, 4]: 1.45
NF-kB SEAP reporter activity [1, 5]: 2.21

CS(=O)(=O)O.Cc1ccc(NC(=O)c2ccc(CN3CCN(C)CC3)cc2)cc1Nc1nccc(-c2cccnc2)n1 (library stock concentration (final ~1000-fold dilution): 10 mM)
NF-kB SEAP reporter activity ([3]; agonist: LPS (TLR4) 0.1 ug/mL): 1.29
NF-kB SEAP reporter activity [3, 6]: 0.201
NF-kB SEAP reporter activity [3, 7]: 1.13
NF-kB SEAP reporter activity [3, 8]: 1.25

CS(=O)(=O)c1ccc(-c2cnc(N)c(C(=O)Nc3ccccc3)n2)cc1 (library stock concentration (final ~1000-fold dilution): 10 mM)
NF-kB SEAP reporter activity ([2]; agonist: LPS (TLR4) 0.1 ug/mL): 4.61
NF-kB SEAP reporter activity [2, 6]: 0.67
NF-kB SEAP reporter activity [2, 7]: 1.02
NF-kB SEAP reporter activity [2, 8]: 1.48

CS(=O)(=O)c1ccc(C(=O)Nc2ccc(Cl)c(-c3ccccn3)c2)c(Cl)c1 (library stock concentration (final ~1000-fold dilution): 10 mM)
NF-kB SEAP reporter activity ([2]; agonist: LPS (TLR4) 0.1 ug/mL): 1.19
NF-kB SEAP reporter activity [2, 6]: 1.4
NF-kB SEAP reporter activity [2, 7]: 0.898
NF-kB SEAP reporter activity [2, 8]: 1.01

CN1CCN(S(=O)(=O)c2ccc(-c3cnc(N)c(C(=O)Nc4cccnc4)n3)cc2)CC1
NF-kB SEAP reporter activity [1, 4]: 1.5
NF-kB SEAP reporter activity [1, 5]: 2.5

CC(C)(C)c1ccc(S(=O)(=O)NCc2ccc(C(=O)Nc3cccnc3)cc2)cc1 (library stock concentration (final ~1000-fold dilution): 10 mM)
NF-kB SEAP reporter activity ([2]; agonist: LPS (TLR4) 0.1 ug/mL): 0.67
NF-kB SEAP reporter activity [2, 6]: 1.1
NF-kB SEAP reporter activity [2, 7]: 0.834
NF-kB SEAP reporter activity [2, 8]: 0.706

CS(=O)(=O)O.Cc1ccc(NC(=O)c2ccc(CN3CCN(C)CC3)cc2)cc1Nc1nccc(-c2cccnc2)n1
NF-kB SEAP reporter activity [1, 9]: 1.24
NF-kB SEAP reporter activity [1, 10]: 1.46

CC(C)(C)c1ccc(S(=O)(=O)NCc2ccc(C(=O)Nc3cccnc3)cc2)cc1
NF-kB SEAP reporter activity [1, 4]: 0.865
NF-kB SEAP reporter activity [1, 5]: 0.908

CNCc1ccc(-c2cc(-c3nc(-c4ccc(S(=O)(=O)C(C)C)cc4)cnc3N)on2)cc1 (library stock concentration (final ~1000-fold dilution): 10 mM)
NF-kB SEAP reporter activity ([2]; agonist: LPS (TLR4) 0.1 ug/mL): 1.06
NF-kB SEAP reporter activity [2, 6]: 0.943
NF-kB SEAP reporter activity [2, 7]: 0.871
NF-kB SEAP reporter activity [2, 8]: 1.05

CNCc1ccc(-c2cc(-c3nc(-c4ccc(S(=O)(=O)C(C)C)cc4)cnc3N)on2)cc1
NF-kB SEAP reporter activity [1, 4]: 0.858
NF-kB SEAP reporter activity [1, 5]: 0.98

CS(=O)(=O)c1ccc(C(=O)Nc2ccc(Cl)c(-c3ccccn3)c2)c(Cl)c1
NF-kB SEAP reporter activity [1, 4]: 1.07
NF-kB SEAP reporter activity [1, 5]: 0.945

CN1CCN(S(=O)(=O)c2ccc(-c3cnc(N)c(C(=O)Nc4cccnc4)n3)cc2)CC1 (library stock concentration (final ~1000-fold dilution): 10 mM)
NF-kB SEAP reporter activity ([2]; agonist: LPS (TLR4) 0.1 ug/mL): 4.28
NF-kB SEAP reporter activity [2, 6]: 2.61
NF-kB SEAP reporter activity [2, 7]: 1.11
NF-kB SEAP reporter activity [2, 8]: 2.07

CC/C=C\C/C=C\C/C=C\C/C=C\C/C=C\C/C=C\CCC(=O)NCCNC(=O)c1ccccc1O
NF-kB SEAP reporter activity [1, 9]: 0.248
NF-kB SEAP reporter activity [1, 10]: 1.54

CC/C=C\C/C=C\C/C=C\C/C=C\C/C=C\C/C=C\CCC(=O)NCCNC(=O)c1ccccc1O (library stock concentration (final ~1000-fold dilution): 10 mM)
NF-kB SEAP reporter activity ([3]; agonist: LPS (TLR4) 0.1 ug/mL): 0.318
NF-kB SEAP reporter activity [3, 6]: 0.298
NF-kB SEAP reporter activity [3, 7]: 0.133
NF-kB SEAP reporter activity [3, 8]: 0.184

C=CC(=O)N1CC(N2CCN(C(=O)CNc3cc(C4(C)CC4)c(Cl)cc3O)CC2)C1 (library stock concentration (final ~1000-fold dilution): 10 mM)
NF-kB SEAP reporter activity ([2]; agonist: LPS (TLR4) 0.1 ug/mL): 0.418
NF-kB SEAP reporter activity [2, 6]: 0.542
NF-kB SEAP reporter activity [2, 7]: 0.537
NF-kB SEAP reporter activity [2, 8]: 0.448

C=CC(=O)N1CC(N2CCN(C(=O)CNc3cc(C4(C)CC4)c(Cl)cc3O)CC2)C1
NF-kB SEAP reporter activity [1, 4]: 0.915
NF-kB SEAP reporter activity [1, 5]: 0.645

Cl.N=C(N)NC(=O)c1nc(Cl)c(N)nc1N.O.O (library stock concentration (final ~1000-fold dilution): 10 mM water)
NF-kB SEAP reporter activity ([2]; agonist: LPS (TLR4) 0.1 ug/mL): 1.07
NF-kB SEAP reporter activity [2, 6]: 1.09
NF-kB SEAP reporter activity [2, 7]: 0.993
NF-kB SEAP reporter activity [2, 8]: 0.984

Cl.N=C(N)NC(=O)c1nc(Cl)c(N)nc1N.O.O
NF-kB SEAP reporter activity ([1]; library stock concentration (final ~1000-fold dilution): 10 mM water, cytotoxicity flag (confluency mask): not cytotoxic, agonist: Imiquimod (TLR7) […]): 0.827
NF-kB SEAP reporter activity ([1]; library stock concentration (final ~1000-fold dilution): 10 mM water, cytotoxicity flag (confluency mask): not cytotoxic, agonist: MPLA (TLR4) […]): 1.01

Cn1nc(C(C)(C)C)cc1C(=O)NC(Cc1cccc(Cl)c1)C(=O)NCC#N (stereo unspecified) (library stock concentration (final ~1000-fold dilution): 10 mM)
NF-kB SEAP reporter activity ([2]; agonist: LPS (TLR4) 0.1 ug/mL): 1.13
NF-kB SEAP reporter activity [2, 6]: 1.14
NF-kB SEAP reporter activity [2, 7]: 0.947
NF-kB SEAP reporter activity [2, 8]: 0.992
